Experimental data: article PMC5540273 (PLoS ONE, 2017)
Where “and” joins values, the source holds several entries; their conditions need not be identical. Equal entries are not always repeated. Where two headings read alike, the source gives them in different places.

Experiments:
HIPK2 = settings: concentration: 1 μM, replicates: in singlicate, n = 1
HIPK3 = settings: concentration: 1 μM, replicates: in singlicate, n = 1
HIPK4 = settings: concentration: 1 μM, replicates: in singlicate, n = 1
HPK1 = settings: concentration: 1 μM, replicates: in singlicate, n = 1
HUNK = settings: concentration: 1 μM, replicates: in singlicate, n = 1
ICK = settings: concentration: 1 μM, replicates: in singlicate, n = 1
IGF1R = settings: concentration: 1 μM, replicates: in singlicate; n = 1
IKK-alpha = tested on: T1, IKK-alpha; settings: concentration: 1 μM, replicates: in singlicate, n = 1
T1 construct: gene CHUK

IKK-beta = tested on: T2, IKK-beta; settings: concentration: 1 μM, replicates: in singlicate; n = 1
T2 construct: gene IKBKB

IKK-epsilon = tested on: T3, IKK-epsilon; settings: concentration: 1 μM, replicates: in singlicate, n = 1
T3 construct: gene IKBKE

INSRR = settings: concentration: 1 μM, replicates: in singlicate, n = 1
INSR = settings: concentration: 1 μM, replicates: in singlicate, n = 1
IRAK1 = settings: concentration: 1 μM, replicates: in singlicate, n = 1
IRAK3 = settings: concentration: 1 μM, replicates: in singlicate; n = 1
IRAK4 = settings: concentration: 1 μM, replicates: in singlicate, n = 1
ITK = settings: concentration: 1 μM, replicates: in singlicate, n = 1
[1] = tested on: JAK1(JH1domain-catalytic); settings: concentration: 1 μM, replicates: in singlicate, n = 1
[2] = tested on: JAK1(JH2domain-pseudokinase); settings: concentration: 1 μM, replicates: in singlicate, n = 1
[3] = tested on: JAK2(JH1domain-catalytic); settings: concentration: 1 μM, replicates: in singlicate, n = 1
[4] = tested on: JAK3(JH1domain-catalytic); settings: concentration: 1 μM, replicates: in singlicate; n = 1
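Also: KINOMEscan kinase panel screen.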

O=C(c1ccc(-c2cc(-c3c[nH]nc3-c3ccccn3)ccn2)cc1)N1CCCC1 [GW792479]
%Inh (HIPK2): 0% | %Inh (HIPK3): 0% | %Inh (HIPK4): 24% | %Inh (HPK1): 20% | %Inh (HUNK): 9% | %Inh (ICK): 0% | %Inh (IGF1R): 0% | %Inh (IKK-alpha): 0% | %Inh (IKK-beta): 0% | %Inh (IKK-epsilon): 0% | %Inh (INSRR): 0% | %Inh (INSR): 6% | %Inh (IRAK1): 0% | %Inh (IRAK3): 0% | %Inh (IRAK4): 0% | %Inh (ITK): 0% | %Inh [1]: 0% | %Inh [2]: 15% | %Inh [3]: 0% | %Inh [4]: 39%

Clc1cc(Nc2ncnc3cc[nH]c23)ccc1OCc1ccccn1
%Inh (HIPK2): 19% | %Inh (HIPK3): 27% | %Inh (HIPK4): 0% | %Inh (HPK1): 0% | %Inh (HUNK): 13% | %Inh (ICK): 18% | %Inh (IGF1R): 0% | %Inh (IKK-alpha): 9% | %Inh (IKK-beta): 20% | %Inh (IKK-epsilon): 27% | %Inh (INSRR): 0% | %Inh (INSR): 3% | %Inh (IRAK1): 6% | %Inh (IRAK3): 19% | %Inh (IRAK4): 2% | %Inh (ITK): 0% | %Inh [1]: 3% | %Inh [2]: 35% | %Inh [3]: 16% | %Inh [4]: 0%

O=C(Nc1ccccc1)Nc1ccc(Oc2ccc3nccn3n2)cc1
%Inh (HIPK2): 0% | %Inh (HIPK3): 0% | %Inh (HIPK4): 4% | %Inh (HPK1): 0% | %Inh (HUNK): 9% | %Inh (ICK): 0% | %Inh (IGF1R): 0% | %Inh (IKK-alpha): 0% | %Inh (IKK-beta): 0% | %Inh (IKK-epsilon): 0% | %Inh (INSRR): 1% | %Inh (INSR): 0% | %Inh (IRAK1): 0% | %Inh (IRAK3): 0% | %Inh (IRAK4): 0% | %Inh (ITK): 20% | %Inh [1]: 28% | %Inh [2]: 2% | %Inh [3]: 8% | %Inh [4]: 0%

NC(=O)c1sc(-n2cnc3ccccc32)cc1OCc1ccccc1F [GSK1024306]
%Inh (HIPK2): 44% | %Inh (HIPK3): 0% | %Inh (HIPK4): 24% | %Inh (HPK1): 51% | %Inh (HUNK): 0% | %Inh (ICK): 0% | %Inh (IGF1R): 0% | %Inh (IKK-alpha): 0% | %Inh (IKK-beta): 2% | %Inh (IKK-epsilon): 0% | %Inh (INSRR): 0% | %Inh (INSR): 0% | %Inh (IRAK1): 0% | %Inh (IRAK3): 0% | %Inh (IRAK4): 0% | %Inh (ITK): 8% | %Inh [1]: 6% | %Inh [2]: 0% | %Inh [3]: 21% | %Inh [4]: 0%

COc1ccc(-c2nc3n(c2-c2ccncc2)CCC3)cc1 [SKF-104493]
%Inh (HIPK2; 1 µM): 11% and 0% | %Inh (HIPK3; 1 µM): 0% and 17% | %Inh (HIPK4; 1 µM): 2% and 0% | %Inh (HPK1; 1 µM): 17% and 0% | %Inh (HUNK; 1 µM): 35% and 0% | %Inh (ICK; 1 µM): 32% and 10% | %Inh (IGF1R): 0% | %Inh (IKK-alpha; 1 µM): 1% and 0% | %Inh (IKK-beta): 0% | %Inh (IKK-epsilon; 1 µM): 0% and 20% | %Inh (INSRR; 1 µM): 1% and 0% | %Inh (INSR; 1 µM): 5% and 0% | %Inh (IRAK1; 1 µM): 12% and 0% | %Inh (IRAK3): 0% | %Inh (IRAK4; 1 µM): 0% and 2% | %Inh (ITK; 1 µM): 0% and 1% | %Inh ([1]; 1 µM): 0% and 9% | %Inh ([2]; 1 µM): 43% and 41% | %Inh ([3]; 1 µM): 11% and 0% | %Inh [4]: 0%

CC(C)N1CCC(n2cnc(-c3ccc(F)cc3)c2-c2ccnc(N)n2)CC1 [SB-223132]
%Inh (HIPK2): 0% | %Inh (HIPK3): 0% | %Inh (HIPK4): 11% | %Inh (HPK1): 0% | %Inh (HUNK): 0% | %Inh (ICK): 0% | %Inh (IGF1R): 0% | %Inh (IKK-alpha): 0% | %Inh (IKK-beta): 0% | %Inh (IKK-epsilon): 0% | %Inh (INSRR): 0% | %Inh (INSR): 0% | %Inh (IRAK1): 0% | %Inh (IRAK3): 23% | %Inh (IRAK4): 0% | %Inh (ITK): 0% | %Inh [1]: 0% | %Inh [2]: 56% | %Inh [3]: 0% | %Inh [4]: 24%

COC(=O)c1c(-c2ccccc2)c2cc(Cl)ccc2c(=O)n1Cc1ccc(S(C)(=O)=O)cc1
%Inh (HIPK2): 24% | %Inh (HIPK3): 0% | %Inh (HIPK4): 0% | %Inh (HPK1): 0% | %Inh (HUNK): 0% | %Inh (ICK): 32% | %Inh (IGF1R): 0% | %Inh (IKK-alpha): 0% | %Inh (IKK-beta): 0% | %Inh (IKK-epsilon): 0% | %Inh (INSRR): 0% | %Inh (INSR): 5% | %Inh (IRAK1): 11% | %Inh (IRAK3): 19% | %Inh (IRAK4): 9% | %Inh (ITK): 21% | %Inh [1]: 0% | %Inh [2]: 0% | %Inh [3]: 5% | %Inh [4]: 4%

Fc1ccc(-c2ncn(CCCNCc3ccccc3)c2-c2ccncc2)cc1
%Inh (HIPK2): 23% | %Inh (HIPK3): 45% | %Inh (HIPK4): 0% | %Inh (HPK1): 8% | %Inh (HUNK): 7% | %Inh (ICK): 12% | %Inh (IGF1R): 4% | %Inh (IKK-alpha): 0% | %Inh (IKK-beta): 9% | %Inh (IKK-epsilon): 10% | %Inh (INSRR): 5% | %Inh (INSR): 0% | %Inh (IRAK1): 24% | %Inh (IRAK3): 9% | %Inh (IRAK4): 19% | %Inh (ITK): 21% | %Inh [1]: 0% | %Inh [2]: 24% | %Inh [3]: 36% | %Inh [4]: 8%
